# Measured values: PubChem BioAssay (Tox21)
# Values without a mark were called inactive. Inconclusive results are not listed. Entries that show only a call come without a potency. Calls of active or inactive are those of the source. Unless noted, the call rests on the fitted dose curve; in most records, active means well fitted curve in the direction sought with a large enough effect in the repeat runs; inconclusive means weak or mixed curves; inactive means no such curve, though single readings can be large; an effect the other way counts as inactive or inconclusive.
# Legend:
# [1] = qHTS assay to identify small molecule agonists of H2AX (AID 1224845; active means well fitted activation curve with a large enough effect in the signal ratio in the repeat runs, not every such curve was filed as active; the % refers to the signal ratio)
# How it was run: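 Wild-type CHO-K1 cells, plated overnight, exposed 3hr at 37C to 15 concentrations (0.76% DMSO final). Lysed, then HTRF anti-pH2AX (S139) cryptate and anti-H2AX-d2 antibodies, 24 hr room temperature; 665/620 nm emission read.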
# [2] = qHTS assay to identify small molecule agonists of the hypoxia (HIF-1) signaling pathway (AID 1224846; active means well fitted activation curve with a large enough effect in the signal ratio in the repeat runs, not every such curve was filed as active; the % refers to the signal ratio)
# How it was run: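 HRE-bla ME-180 beta-lactamase reporter cells in medium with 0.5% dialyzed FBS, pre-incubated 5 h then exposed to compounds 17 h at 37C, 5% CO2; reporter induction read with CCF4-AM FRET substrate.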
# [3] = qHTS assay to identify small molecule agonists of H2AX - cell viability counter screen (AID 1224847; calls by dose curve; further: nearly all actives have a fitted effect of over 30% in size; further: potency means the concentration at half of the fitted maximal effect; on activity change, negative = cytotoxicity: top concentration of the series differs between compounds)
# How it was run: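 Viability of CHO-K1 (wild type) cells after 3 hr compound exposure was measured by CellTiter-Glo luminescence.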
# [4] = qHTS assay to identify small molecule antagonists of the estrogen related receptor (ERR) signaling pathway from Tox21 library (AID 1224848); further: nearly all actives have a fitted effect of over 50% in size; further: potency means the concentration at half of the fitted maximal effect
# How it was run: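 Luminescent reporter read-out (ONE-Glo) from NTP's ERR cell line after 18 h treatment at 37 C with DMSO-dissolved Tox21 compounds; cells pre-plated 6 h beforehand at 2,000 per well.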
# [5] = qHTS assay to identify small molecule agonists of the estrogen related receptor (ERR) signaling pathway from Tox21 library (AID 1224849; calls by dose curve; further: nearly all actives have a fitted effect of over 15% in size); conditions: ERR reporter cell line, ONE-Glo luciferase, 18 h; at 92.4 µM (top of the series) unless noted
# How it was run: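 ERR reporter cells (NTP line) pre-incubated 6 hours at 37 C, then exposed to compounds for 18 hours at 37 C. ONE-Glo luciferase luminescence was read after 30 minutes at room temperature.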
# [6] = qHTS RealTime-Glo MT Cell Viability Assay in HepG2 cells - 24 hour (AID 1224867); further: nearly all actives have a fitted effect of over 50% in size
# How it was run: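 Luminescence read-out: viable HepG2 cells reduce a prosubstrate to a NanoLuc substrate, giving a signal proportional to live cell number. Reads taken at 0, 8, 16, 24, 32 and 40 h of compound exposure at 37 C.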
# [7] = qHTS RealTime-Glo MT Cell Viability Assay in HEK293 cells - 32 hour (AID 1224868); further: top concentration of the series differs between compounds; nearly all actives have a fitted effect of over 50% in size
# How it was run: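 Nonlytic real-time viability readout: viable cells convert prosubstrate to NanoLuc substrate, giving luminescence proportional to live cell number. HEK293, 600 cells/well, compound added after 5 h, continuous culture at 37 C.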
# [8] = A CellTox Green Cytotoxicity Assay to monitor cytotoxicity in HEK293 cells - 0 hour (AID 1224869); further: nearly all actives have a fitted effect of over 50% in size
# How it was run: (§1)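 HEK293 cells, 600/well, were preincubated 5 hours and then exposed to compounds at 37 C for up to 40 hours. A cell-impermeant cyanine dye staining dead-cell DNA was read by fluorescence at 0, 8, 16, 24, 32 and 40 h time points.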
# [9] = qHTS RealTime-Glo MT Cell Viability Assay in HepG2 cells - 40 hour (AID 1224870); further: nearly all actives have a fitted effect of over 50% in size
# How it was run: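 HepG2 cells (600/well) mixed with RealTime-Glo MT reagent, settled 5 h at 37 C/5% CO2 before compound addition. Nonlytic NanoLuc luminescence from viable-cell prosubstrate reduction read repeatedly during 40 h treatment at 37 C.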
# [10] = A CellTox Green Cytotoxicity Assay to monitor cytotoxicity in HEK293 cells - 40 hour (AID 1224871); further: nearly all actives have a fitted effect of over 45% in size
# How it was run: as §1
compound,measurement,setting,value
CCc1cccc(CC)c1N(COC)C(=O)CS(=O)(=O)O,Potency,[1],inactive
same,outcome,[2],inactive
same,Potency,[3],inactive
same,Potency,[4],inactive
same,"activity change, positive = activation",[5],-4.79%
same,Potency,[6],inactive
same,Potency,[7],inactive
same,Potency,[8],inactive
same,Potency,[9],inactive
same,Potency,[10],inactive
CCOCOCC,Potency,[1],inactive
same,outcome,[2],inactive
same,Potency,[3],inactive
same,Potency,[4],inactive
same,"activity change, positive = activation",[5],0.502%
same,Potency,[6],inactive
same,Potency,[8],inactive
same,Potency,[9],inactive
same,Potency,[10],inactive
[O]=[Zr],Potency,[1],inactive
same,outcome,[2],inactive
same,Potency,[3],inactive
same,Potency,[4],inactive
same,"activity change, positive = activation",[5],5.09%
same,Potency,[6],inactive
same,Potency,[7],inactive
same,Potency,[8],inactive
same,Potency,[10],inactive
CC(C)c1ccccc1N,Potency,[1],inactive
same,outcome,[2],inactive
same,Potency,[3],inactive
same,Potency,[4],inactive
same,"activity change, positive = activation",[5],3.39%
same,Potency,[6],inactive
same,Potency,[8],inactive
same,Potency,[9],inactive
same,Potency,[10],inactive
CCCCCCCCCCCCCOP(=O)(O)O,Potency,[1],inactive
same,outcome,[2],inactive
same,Potency,[3],inactive
same,Potency,[4],inactive
same,"activity change, positive = activation",[5],-2%
same,Potency,[6],inactive
same,Potency,[7],inactive
same,Potency,[8],inactive
same,Potency,[10],inactive
C/C=C/C(=O)C1=C(C)CCCC1(C)C,Potency,[1],inactive
same,outcome,[2],inactive
same,Potency,[3],inactive
same,"activity change, positive = activation",[5],-5.63%
same,Potency,[6],inactive
same,Potency,[8],inactive
CCN1CCN(c2cc(-c3ccc(F)cc3)c3c(n2)CCCCCC3)CC1,activation (H2AX phosphorylation),[1],3.44% [at 31.6 µM]
same,activation,[2],1.71% [at 15.8 µM]
same,"activity change, negative = cytotoxicity",[3],-6.38% [at 31.6 µM]
same,"activity, negative = inhibition",[4],-10.2% [at 19 µM]
same,"activity change, positive = activation",[5],-5.69% [at 19 µM]
same,"activity change, negative = cytotoxicity",[6],-8.27% [at 15.8 µM]
same,cytotoxicity,[8],-14.4% [at 15.8 µM]
same,"activity change, negative = cytotoxic",[9],-8.41% [at 15.8 µM]
same,cytotoxicity increase,[10],9.69% [at 15.8 µM]
Cc1ccc(O)cn1,Potency,[1],inactive
same,outcome,[2],inactive
same,Potency,[3],inactive
same,Potency,[4],inactive
same,"activity change, positive = activation",[5],9.23%
same,Potency,[6],inactive
same,Potency,[8],inactive
same,Potency,[9],inactive
same,Potency,[10],inactive
C[C@]12CC[C@H]3C(=CCc4cc(O)ccc43)[C@@H]1CCC2=O,Potency,[1],inactive
same,outcome,[2],inactive
same,Potency,[3],101 µM (active)
same,Potency,[4],61.1 µM (active)
same,"activity change, positive = activation",[5],-51.5%
same,Potency,[8],inactive
same,Potency,[9],inactive
same,Potency,[10],inactive
O=C(O)c1cccc(Cl)n1,Potency,[1],inactive
same,outcome,[2],inactive
same,Potency,[3],inactive
same,Potency,[6],inactive
same,Potency,[7],inactive
Cc1ccc2ccc3cccc4ccc1c2c34,Potency,[1],inactive
same,outcome,[2],inactive
same,Potency,[3],inactive
same,"activity change, positive = activation",[5],-32.5%
same,Potency,[6],inactive
same,Potency,[8],inactive
same,Potency,[9],inactive
C#CC(O)CCC (stereo not drawn),Potency,[1],inactive
same,outcome,[2],inactive
same,Potency,[3],inactive
same,Potency,[4],inactive
same,"activity change, positive = activation",[5],6.08%
same,Potency,[6],inactive
same,Potency,[8],inactive
same,Potency,[9],inactive
same,Potency,[10],inactive
CC(=O)OC1CCCCC1,Potency,[1],inactive
same,outcome,[2],inactive
same,Potency,[3],inactive
same,Potency,[4],inactive
same,"activity change, positive = activation",[5],5.62%
same,Potency,[6],inactive
same,Potency,[7],inactive
same,Potency,[8],inactive
same,Potency,[10],inactive
CC(C)(C)c1n[nH]c(=O)n(N)c1=O,Potency,[1],inactive
same,outcome,[2],inactive
same,Potency,[3],inactive
same,Potency,[4],inactive
same,"activity change, positive = activation",[5],-7.06%
same,Potency,[6],inactive
same,Potency,[8],inactive
same,Potency,[9],inactive
same,Potency,[10],inactive
CC(C)=CCCC(C)O (stereo not drawn),Potency,[1],inactive
same,outcome,[2],inactive
same,Potency,[3],inactive
same,Potency,[4],inactive
same,"activity change, positive = activation",[5],0.538%
same,Potency,[6],inactive
same,Potency,[7],inactive
same,Potency,[8],inactive
same,Potency,[9],inactive
same,Potency,[10],inactive
COc1cccc(CCc2ccccc2OCC(CN(C)C)OC(=O)CCC(=O)O)c1 (stereo not drawn),Potency,[1],inactive
same,outcome,[2],inactive
same,Potency,[3],inactive
same,Potency,[4],inactive
same,"activity change, positive = activation",[5],-1.11% [at 42.5 µM]
same,Potency,[6],inactive
same,Potency,[8],inactive
same,Potency,[9],inactive
same,Potency,[10],inactive
CCCCCCCCCC(=O)N(C)C,Potency,[1],inactive
same,outcome,[2],inactive
same,Potency,[3],inactive
same,Potency,[4],inactive
same,"activity change, positive = activation",[5],3.98%
same,Potency,[6],inactive
same,Potency,[8],inactive
CCCCCCCC(=O)OCC,Potency,[1],inactive
same,outcome,[2],inactive
same,Potency,[3],inactive
same,Potency,[4],inactive
same,"activity change, positive = activation",[5],0.783%
same,Potency,[6],inactive
same,Potency,[7],inactive
same,Potency,[8],inactive
same,Potency,[10],inactive
Cc1cncc(C)c1,Potency,[1],inactive
same,outcome,[2],inactive
same,Potency,[3],inactive
same,Potency,[4],inactive
same,Potency,[6],inactive
same,Potency,[7],inactive
same,Potency,[9],inactive
O=S(=O)(O)CCCN1CCOCC1,Potency,[1],inactive
same,outcome,[2],inactive
same,Potency,[3],inactive
same,Potency,[4],inactive
same,"activity change, positive = activation",[5],-0.481%
same,Potency,[6],inactive
same,Potency,[8],inactive
same,Potency,[9],inactive
same,Potency,[10],inactive
CS(C)(=O)=O,Potency,[1],inactive
same,outcome,[2],inactive
same,Potency,[3],inactive
same,Potency,[4],inactive
same,Potency,[6],inactive
same,Potency,[7],inactive
same,Potency,[9],inactive
COc1nccnc1CC(C)C,Potency,[1],inactive
same,outcome,[2],inactive
same,Potency,[3],inactive
same,Potency,[4],inactive
same,"activity change, positive = activation",[5],0.914%
same,Potency,[6],inactive
same,Potency,[8],inactive
same,Potency,[10],inactive
C=C/C=C/C=C/CCCCC,activation (H2AX phosphorylation),[1],0.418% [at 31.6 µM]
same,activation,[2],0.434% [at 15.8 µM]
same,"activity change, negative = cytotoxicity",[3],-1.43% [at 31.6 µM]
same,"activity, negative = inhibition",[4],3.04% [at 19 µM]
same,"activity change, positive = activation",[5],1.56% [at 19 µM]
same,"activity change, negative = cytotoxicity",[6],-0.964% [at 15.8 µM]
same,cytotoxicity,[8],-0.619% [at 15.8 µM]
same,"activity change, negative = cytotoxic",[9],24.6% [at 15.8 µM]
same,cytotoxicity increase,[10],10.9% [at 15.8 µM]
Clc1cccnc1,Potency,[1],inactive
same,outcome,[2],inactive
same,Potency,[3],inactive
same,Potency,[6],inactive
same,Potency,[7],inactive
same,Potency,[8],inactive
same,Potency,[9],inactive
same,Potency,[10],inactive
O=C[C@H](O)[C@H](O)[C@H](O)CO,Potency,[1],inactive
same,outcome,[2],inactive
same,Potency,[3],inactive
same,Potency,[6],inactive
same,Potency,[7],inactive
same,Potency,[8],inactive
same,Potency,[9],inactive
same,Potency,[10],inactive
COc1ccc(C#N)cc1,Potency,[1],inactive
same,outcome,[2],inactive
same,Potency,[3],inactive
same,Potency,[6],inactive
same,Potency,[7],inactive
same,Potency,[8],inactive
same,Potency,[9],inactive
same,Potency,[10],inactive
COc1cccc(OC)c1O,Potency,[1],inactive
same,outcome,[2],inactive
same,Potency,[3],inactive
same,Potency,[6],inactive
same,Potency,[7],inactive
same,Potency,[8],inactive
same,Potency,[9],inactive
